Screening results as filed in PubChem.
FBA Mtb inh: Mtb fructose-bisphosphate aldolase inhibition. P9WQA3. purified M. tuberculosis FBA, fluorescence read-out. inhibition, % at 1 µM. 360,000 tested, 2.3% active. AID 588726; in the data active means inhibition above about 27%;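 further: 0% = vehicle and 100% = reference inhibitor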
Rv3671c protease: inhibitors of M. tuberculosis serine protease Rv3671c; inhibition, % at 5.96 µM; AID 2606; P9WHR9; 320,000 tested, 0.048% active; in the data active means inhibition above about 38%;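 further: extracellular domain of Rv3671c used as enzyme; 0% = enzyme with DMSO and 100% = no enzyme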
GDH-TPI counter: inhibits GDH-TPI coupling enzymes, artifact for Mtb FBA screen | GDH-TPI coupled enzyme counterscreen, NADH absorbance | inhibition, % at 4.8 µM | 360,000 tested, 1.2% active | AID 588335; in the data active means inhibition above about 30%;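 further: 0% = DMSO wells and 100% = wells lacking the enzyme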
FadD28 FP inh: inhibitors of Mycobacterium tuberculosis FadD28 bisubstrate binding; FadD28 bisubstrate probe binding, fluorescence polarization; inhibition, % at 12.5 µM; 360,000 tested, 0.22% active; AID 588549; in the data active means inhibition above about 8.5%, passing the limit was not always enough
UGM FP inh: inhibitors of M. tuberculosis UDP-galactopyranose mutase | AID 504406 | purified UGM, fluorescence polarization probe displacement | 320,000 tested, 0.06% active | inhibition, % at 10 µM; in the data active means inhibition above about 10%, passing the limit was not always enough
Target sequence (P9WIQ1 whole entry, looked up): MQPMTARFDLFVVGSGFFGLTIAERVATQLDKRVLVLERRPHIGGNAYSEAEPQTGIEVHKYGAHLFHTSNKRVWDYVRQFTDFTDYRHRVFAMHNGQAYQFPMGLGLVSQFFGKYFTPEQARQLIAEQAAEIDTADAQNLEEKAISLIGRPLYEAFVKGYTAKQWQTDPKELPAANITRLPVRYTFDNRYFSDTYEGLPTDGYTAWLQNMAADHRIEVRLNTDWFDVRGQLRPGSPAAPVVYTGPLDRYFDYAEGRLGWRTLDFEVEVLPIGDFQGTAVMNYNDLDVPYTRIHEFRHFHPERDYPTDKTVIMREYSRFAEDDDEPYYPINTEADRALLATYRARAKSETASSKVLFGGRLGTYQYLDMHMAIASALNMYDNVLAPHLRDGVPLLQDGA
Mtb hypoxia rep: inhibitors of hypoxia-regulated fluorescent reporter in Mycobacterium tuberculosis. 300,000 tested, 0.1% active. AID 1159583. fluorescence inhibition, % (concentration not given with the values). M. tuberculosis hypoxia-regulated fluorescent reporter, fluorescence; in the data active means fluorescence inhibition mostly above about 23%, no sharp cut-off; inactive means mostly below about 17%
Active calls of the source: *; x = not tested or not shown; + = active, no number. Rows were chosen to be rich in hits. Some 3.5% of all compounds tested hit in one or more screens of this group.

SMILES | FBA Mtb inh | Rv3671c protease | GDH-TPI counter | FadD28 FP inh | UGM FP inh | Mtb hypoxia rep
CN(CCC=C1c2ccccc2CSc2ccccc21)CCCO | x | x | x | x | x | 7
CCCOc1ccc(-c2nn(-c3ccccc3)cc2C=C2SC(N)=NC2=O)cc1 | x | x | x | x | x | -2
Clc1ccc(N2CCN(N=Cc3ccncc3)CC2)cc1 | x | x | x | x | x | -5
COc1ccc(-c2nc3c(n2O)CCc2c-3no[n+]2[O-])cc1 | -3 | 10 | 41* | -3 | -1 | 11
COc1ccc(CCNC(=O)c2cc3c(=O)n4cccc(C)c4nc3n(CC3CCCO3)c2=N)cc1 (configuration not stated) | 20 | 1 | 5 | -6 | 3 | -2
N#C/C(=C(/O)c1cccs1)c1nc2ccccc2[nH]1 | 14 | 9 | 39* | 0 | 3 | 5
O=C(NC1CCC(=O)N(CCSc2ccc(Br)cc2)CC1)OCc1ccccc1 (configuration not stated) | x | x | x | x | x | -2
CCOC(=O)N1CCN(C(=O)CSc2nc(-c3cccc(C)c3)ns2)CC1 | 0 | -1 | 1 | -1 | -1 | 44*
O=C(N/N=C/c1c[nH]c2ccccc12)c1cc(-c2ccccc2)n[nH]1 | -6 | 7 | 37* | 6 | 3 | x
COc1ccc(S(=O)(=O)NC(N)=NCCc2ccccc2OC)cc1 | 191* | 14 | -4 | -2 | 5 | 3
O=C(N/N=C\c1ccc(Sc2ccccn2)o1)c1cccc(Br)c1 | -1 | 0 | 32* | -4 | -1 | x
Cc1ccc2nc3c(cc(C(=O)NCC4CCCO4)c(=N)n3CC3CCCO3)c(=O)n2c1 (configuration not stated) | + | 1 | 2 | 1 | 0 | 0
CCN(CC)C(=O)NC1CC2c3cccc4[nH]cc(c34)CC2N(C)C1 (configuration not stated) | x | x | x | x | x | 7
Cc1cc(/C=C(/C#N)C(=O)O)c(C)n1CCC(C)C | -1 | -11 | 25 | -7 | 2 | 10
CCN(CC)C(=O)[C@H]1C[C@H](CC(=O)NCC23CC4CC(CC(C4)C2)C3)C(=O)N2CCc3c([nH]c4cc(-c5ccco5)ccc34)[C@]12C | -1 | x | -2 | 1 | x | -7
c1cn2cc(-c3ccc(CN4CCOCC4)cc3)ccc2n1 | 14 | x | 5 | -1 | x | x
COc1ccc2oc3ccc(OC)cc3c(=O)c2c1 | 49* | 10 | 1 | -3 | 1 | 10
Cc1cc(C(=O)OC2C(Cc3ccccc3)NS(=O)(=O)C3CC4C=C[C@]23O4)ccc1[N+](=O)[O-] (some centres not stated) | x | x | x | x | x | 4
CCc1cccc2c(C(=O)COC(=O)[C@@H]3CC(O)CN3S(=O)(=O)c3ccccc3[N+](=O)[O-])c[nH]c12 (some centres not stated) | 3 | -3 | 8 | 11* | -1 | -7
CCOc1cc(/C=N/Nc2nc3ccccc3[nH]2)cc(Br)c1OCC(=O)N(C)C | 3 | 11 | 34* | 2 | 0 | x
Cc1nn(-c2ccccc2)c(C)c1-c1cc(C(=O)N/N=C/c2ccc(O)cc2)[nH]n1 | 5 | 7 | 44* | -3 | 1 | x
CCN(CC)S(=O)(=O)c1cccc(-c2csc(C)n2)c1 | -2 | -9 | 16 | -1 | 1 | 16
CC(=O)NS(=O)(=O)c1ccc(NC(=O)/C=C/c2cn(-c3ccccc3)nc2-c2ccccc2)cc1 | -4 | -166 | 43* | -6 | -2 | -1
O=C(C1=C(O)C(=O)N(CCN2CCOCC2)C1c1cccc([N+](=O)[O-])c1)c1cc2ccccc2o1 (configuration not stated) | 5 | x | 19 | 2 | x | x
C=CCNc1nc(C(=O)OCC(=O)NCc2cccc(Cl)c2)cs1 | -1 | -4 | -3 | -3 | 4 | 34*
SMILES | FBA Mtb inh | Rv3671c protease | GDH-TPI counter | FadD28 FP inh | UGM FP inh | Mtb hypoxia rep
CC(CCN1C(Nc2ccccc2)=NCC1C)c1ccccc1 (configuration not stated) | x | x | x | x | x | 6
CC(=O)c1ccc(NC(=O)c2cnn3ccccc23)cc1 | 2 | -3 | 36* | -2 | 2 | 6
Cc1cc(N2CCN(C(=O)c3cccs3)CC2)c(F)cc1[N+](=O)[O-] | -4 | -11 | 38* | -3 | -3 | -1
Oc1oc(-c2ccccc2)nc1C=Nc1ccccn1 | x | x | x | x | x | -1
COc1ccccc1NS(=O)(=O)c1cccc(NC(=O)Nc2ccccc2)c1 | 4 | -98 | 1 | -4 | 0 | 10
O=C(NC(CSCc1ccccc1)C(=O)NN=Cc1ccc(O)cc1O)c1ccc([N+](=O)[O-])cc1 (configuration not stated) | x | x | x | x | x | -2
CCCn1c(C)cc(/C=C(\C#N)C(=O)O)c1C | 2 | -4 | 31* | 0 | 1 | 13
COc1ccc(-c2c(C)oc3c(CN4CCCCC4C)c(O)ccc3c2=O)cc1 (configuration not stated) | 174* | -3 | 10 | -2 | 1 | 16
O=c1c2ccccc2nc(C=Cc2cccc([N+](=O)[O-])c2)n1CCO | x | x | x | x | x | 2
C[C@@]12C(=O)NCC(=O)N1C1c3cc(Br)ccc3OCC1C2c1ccccc1 (some centres not stated) | x | x | x | x | x | 7
CSc1ccc(/C=N/NC(=O)c2ccc3nc[nH]c3c2)cc1 | 2 | x | 48* | -1 | x | x
CCOC(=O)c1c(NS(=O)(=O)c2ccc(Br)cc2)sc2c1CCC2 | 1 | 5 | 6 | 12* | 0 | x
CCn1c(=O)c2cc(C(=O)N(C)c3cc(C)ccc3OC)sc2c2ccccc21 | 7 | -6 | 32* | -10 | -2 | 12
CCC1(c2ccccc2)NC(=O)N(CC(=O)Nc2ccc3c(C)cc(=O)oc3c2)C1=O (configuration not stated) | 198* | -11 | 21 | -1 | 0 | 3
CCCSc1ccc(C2C3C(=O)N(CC)C(=O)C3[C@]3(C(=O)OC)CCCCN23)cc1OC (some centres not stated) | x | x | x | x | x | 17
CCCCOc1[nH]c2nc(-c3ccco3)n(Cc3ccco3)c(=N)c2c1C#N | 8 | 10 | 14 | 11* | 3 | x
COc1cc(/C=C(/C#N)C(=O)c2c(C)[nH]c3ccccc23)ccc1OCC#N | 3 | -2 | 38* | -2 | -2 | x
O=C1NC(Cc2ccccc2)CO1 (configuration not stated) | x | x | x | x | x | 12
COc1ccc(OCC(=O)NN=C(C)c2cc3ccccc3o2)cc1 | x | x | x | x | x | 11
O=C(NN=Cc1ccc(N(CCCl)CCCl)cc1Cl)c1cccnc1 | 8 | x | 72* | -2 | x | x
CCn1c(CSc2nnc3ccccn23)nc2cc(C(=O)O)ccc21 | 7 | 27 | 2 | 13* | 6 | -4
COC(=O)C1=C(C(=O)OC)C2Nc3ccccc3[C@@]23CC(C(=O)OC)N(C(=O)COCc2ccccc2)C3=N1 (some centres not stated) | x | x | x | x | x | 0
O=c1c2c(nc3c(-c4cccc(Br)c4)c[nH]n13)CCCC2 | -3 | -4 | 12 | 0 | 2 | -4
COc1ccc(NS(=O)(=O)c2cccc(C(=O)NN=C(C)c3cccnc3)c2)cc1 | x | x | x | x | x | -5
O=C1C(Cl)=C(N2CCCCCC2)C(=O)N1c1ccccc1Cl | -1 | -1 | -1 | -3 | -1 | 1
SMILES | FBA Mtb inh | Rv3671c protease | GDH-TPI counter | FadD28 FP inh | UGM FP inh | Mtb hypoxia rep
Cc1cc(=O)oc2cc(O)c(N=Nc3ccccc3)cc12 | 3 | 0 | 16 | -1 | -3 | 10
CC(=O)Cc1nsc(NC(=O)c2ccc(-c3cccc(Cl)c3)o2)n1 | 4 | -8 | 61* | -3 | -2 | 6
CCCCn1c(=O)[nH]c2nc3cc(N)ccc3nc2c1=O | -10 | 9 | 1 | 3 | 33* | 4
COc1cc(Br)c(-c2sc(Nc3ccccc3)n[n+]2-c2ccc(F)cc2)cc1OC | -4 | 3 | -5 | -2 | -2 | 16
CCOC(=O)CCc1c(C)c2ccc(OCc3nn[nH]n3)cc2oc1=O | + | -1 | -2 | -2 | -1 | 2
CCC1(OC(=O)CN)C(=O)OCc2c1cc1n(c2=O)Cc2cc3ccccc3nc2-1 (configuration not stated) | + | 0 | 29 | -2 | 2 | 12
